Laboratory results from PubChem BioAssay (NCATS).
Results filed as inconclusive are left out. Calls of active or inactive are those of the source. Calls follow the shape of the dose curve; as a rule, active = well fitted curve in the direction sought with a large enough effect; inconclusive = small, poorly fitted or top-dose-only effect, or another doubt; inactive = no such curve, though single readings can be large; an effect the other way counts as inactive or inconclusive.

Assays:
[1] = Cell Viability - N2a (AID 540); settings: N2a mouse neuroblastoma cell viability; activity change, negative = cytotoxicity: at 92.2 µM (top of the series);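 also: cells exposed to compound for 40 h at 37 °C; plate controls were DMSO alone for no effect and tamoxifen control for full effect; nearly all actives have a fitted effect of over 45% in size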
Summary of the method: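 In this qHTS cytotoxicity screen, ATP-dependent luciferase luminescence reports viable N2a cells after a 40 hr compound exposure in complete culture medium. Potencies are AC50 values from standard Hill equation fits.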

[2] = Cell Viability - HUV-EC-C (AID 542); also: % is scaled to controls: 0 for no effect and ±100 for the full control effect; nearly all actives have a fitted effect of over 35% in size
Summary of the method: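 Concentration-dependent ATP loss in HUV-EC-C cells is the measure. Exposure lasts 40 hr at 37 °C; luminescence follows CellTiter-Glo addition, and Hill fits give AC50.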

[3] = Cell Viability - Renal Proximal Tubule (AID 545); settings: renal proximal tubule cells viability, primary cells of rat origin; at 91.7 µM (top of the series); also: nearly all actives have a fitted effect of over 40% in size
Summary of the method: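 In this qHTS format, normal rat kidney-derived proximal tubule cells in complete culture medium receive compound titrations, then sit 40 hours at 37 °C before luciferase-based ATP quantitation; potency is reported as AC50 from concentration-response curves.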

[4] = Cellular Toxicity (caspase-3) Jurkat (AID 655); settings: Jurkat caspase-3 activation, luminescence, DMSO = 0%, tamoxifen = 100%; at 92.2 µM (top of the series);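 also: cells exposed to compound for 16 h at 37 °C before reading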
Summary of the method: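 qHTS in human Jurkat T-cell leukemia line: 16 hr compound treatment at 37 °C, caspase-3/7 activity measured by Caspase-Glo luminescence. AC50 derived from Hill equation.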

[5] = Cellular Toxicity (caspase-3) SHSY5Y (AID 657);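 also: cells exposed to compound for 16 hours at 37 °C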
Summary of the method: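 Readout: caspase-cleaved peptide-aminoluciferin substrate driving luciferase light in SH-SY5Y neuroblastoma cells after 16 h treatment. Response normalized to DMSO and 10 uM staurosporine controls.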

[6] = Cellular Toxicity (caspase-3) SK-N-SH (AID 661);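 also: cells exposed to compound for 16 hours; 0% = DMSO basal and 100% = 10 µM staurosporine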
Summary of the method: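 Apoptosis readout in SK-N-SH neuroblastoma: Caspase-Glo 3/7 luminescence following 16 hr treatment in complete culture medium. Normalization used DMSO and 10 uM staurosporine controls.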

[7] = Cellular Toxicity (caspase-3) H-4-II-E (AID 663); settings: Potency: caspase-3 activation;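 also: cells exposed to compound for 16 hr before readout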
Summary of the method: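 Caspase 3/7 activation measured by luminescent aminoluciferin substrate cleavage after 16 hr compound treatment of H-4-II-E cells in complete medium. Increase normalized between DMSO (basal) and 100 uM tamoxifen (100%); Hill-equation AC50 from concentration-response.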

[8] = Cellular Toxicity (caspase-3) N2a (AID 665);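 also: compound exposure lasted 16 h at 37 °C before readout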
Summary of the method: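 Concentration-response qHTS: compound-induced caspase-3/7 luminescence in N2a cells (16 h, 37 °C), relative to DMSO and 10 uM staurosporine controls; AC50 obtained using the standard Hill equation.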

[9] = Cell Viability - LYMP2-001 (AID 921);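 also: 0% = DMSO only and full inhibition = tetraoctylammonium bromide control wells; nearly all actives have a fitted effect of over 70% in size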
Summary of the method: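 A lymphoblastoid cell line of human origin was treated with library compounds across a concentration series for 24 hours, and viable cell number was estimated from ATP-driven luciferase light output. Hill modeling gave AC50.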

[10] = Cell Viability - LYMP1-002 - Assay at 16 hr (AID 948);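 also: 0% = DMSO alone and full effect = 92 µM tetraoctylammonium bromide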
Summary of the method: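 In this qHTS, lymphoblastoid LYMP1-002 cells (human) receive compounds for 16 hr at 37 C. Viability is taken from CellTiter-Glo ATP luminescence, and AC50 derives from standard Hill fits.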

[11] = Cell Viability - LYMP1-003 - Assay at 24 hr (AID 963);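 also: plate controls were DMSO only for no effect and tetraoctylammonium bromide positive control for full effect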
Summary of the method: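 The lymphoblastoid line was treated with titrated compounds for 24 hours, and viable cell number estimated from luciferase-based ATP luminescence.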

[12] = Cell Viability - LYMP2-003 (AID 965);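 also: cells exposed to compounds for 24 h before reading; 0% = DMSO only and full effect = 92 µM tetraoctylammonium bromide; nearly all actives have a fitted effect of over 50% in size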
Summary of the method: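 qHTS, human lymphoblastoid line, 2500 cells/well, complete medium. 24 h drug, 37 C. ATP-based luminescent readout; Hill-fit AC50.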

[13] = Cell Viability - LYMP2-005 (AID 967);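 also: plate controls were DMSO only for no effect and 92 µM tetraoctylammonium bromide control for full effect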
Summary of the method: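 Luciferase-based ATP quantitation served as the viability measure in human lymphoblastoid LYMP2-005 cells exposed to test compounds for 24 h at 37 C in complete culture medium. Potency (AC50) was obtained by fitting concentration-response curves with the Hill equation.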

[14] = Cell Viability - LYMP2-009 (AID 968);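 also: 0% = DMSO alone and the full-kill end = tetraoctylammonium bromide at 92 µM; nearly all actives have a fitted effect of over 55% in size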
[15] = Cell Viability - LYMP2-019 (AID 973);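 also: 0% = DMSO alone and full effect = 92 µM tetraoctylammonium bromide; nearly all actives have a fitted effect of over 55% in size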
Summary of the method: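 AC50 values come from Hill-equation modelling of qHTS concentration-response curves, where viability is measured as luciferase-based ATP luminescence in the lymphoblastoid line after 24 hr compound exposure in complete culture medium.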

[16] = Cell Viability - LYMP2-023 (AID 975);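 also: cellular ATP measured by luciferase luminescence as viability proxy; plate controls were DMSO only for no effect and 92 µM tetraoctylammonium bromide control for full effect; nearly all actives have a fitted effect of over 55% in size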
Summary of the method: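 In this qHTS, ATP-based luciferase luminescence (CellTiter-Glo) is quantified in human lymphoblastoid cells after 24 hr compound treatment at 37 C; tetraoctylammonium bromide serves as positive control. Concentration-response curves are Hill-fitted to give AC50.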

[17] = Cell Viability - LYMP2-025 (AID 976);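 also: plate controls were DMSO only for no effect and tetraoctylammonium bromide control for full effect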
Summary of the method: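 Luminescent ATP readout after 24 hr treatment of a human lymphoblastoid line (LYMP2-025, 2500 cells/well, 37 C). Reagent developed 30 min at room temperature; AC50 fitted with the Hill equation.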

[18] = Cell Viability - LYMP2-008 (AID 980); also: % is scaled to controls: 0 for no effect and ±100 for the full control effect; nearly all actives have a fitted effect of over 60% in size
Summary of the method: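 Measured: ATP-dependent luminescence, proportional to viable cell number, in human lymphoblastoid cells treated 24 hr with compound in complete culture medium. Values are AC50s from Hill-equation modelling of qHTS titrations.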

[19] = Cell Viability - LYMP2-014 (AID 983);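 also: plate controls were DMSO only for no effect and 92 µM tetraoctylammonium bromide for full effect; nearly all actives have a fitted effect of over 50% in size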
Summary of the method: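 Quantitative HTS in lymphoblastoid cells: 24 hr compound exposure, then CellTiter-Glo ATP luminescence. Positive control was tetraoctylammonium bromide, 6.4pM to 92 uM.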

[20] = Cell Viability - LYMP2-026 (AID 989); also: % is scaled to controls: 0 for no effect and ±100 for the full control effect; nearly all actives have a fitted effect of over 50% in size
Summary of the method: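 Acute toxicity screen in complete culture medium, with 24 hr compound exposure at 37 C. Viability read as cellular ATP via luciferase reaction, with tetraoctylammonium bromide (6.4pM to 92 uM) as positive control.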

CCCN(CCC)C(=O)SCC
inactive: activity change, negative = cytotoxicity [1] -0.642% | outcome [2] | activity change, negative = cytotoxicity [3] 6.23% | caspase-3 activation [4] 2.52% | outcome [5] | outcome [6] | Potency [7] | outcome [8] | Potency [9] | Potency [10] | Potency [11] | Potency [12] | Potency [13] | Potency [14] | Potency [15] | Potency [16] | Potency [17] | Potency [18] | Potency [19] | Potency [20]

Nc1ccc(S(=O)(=O)O)cc1
inactive: activity change, negative = cytotoxicity [1] -1.94% | outcome [2] | activity change, negative = cytotoxicity [3] -9.81% | caspase-3 activation [4] 0.897% | outcome [5] | outcome [6] | Potency [7] | outcome [8] | Potency [9] | Potency [10] | Potency [11] | Potency [12] | Potency [13] | Potency [14] | Potency [15] | Potency [16] | Potency [17] | Potency [18] | Potency [19] | Potency [20]

CCO[Si](CCCN)(OCC)OCC
inactive: activity change, negative = cytotoxicity [1] -19% | outcome [2] | activity change, negative = cytotoxicity [3] -12% | caspase-3 activation [4] 1.79% | outcome [5] | outcome [6] | Potency [7] | outcome [8] | Potency [9] | Potency [10] | Potency [11] | Potency [12] | Potency [13] | Potency [14] | Potency [15] | Potency [16] | Potency [17] | Potency [18] | Potency [19] | Potency [20]

COCC(=O)O
inactive: activity change, negative = cytotoxicity [1] 3.33% | outcome [2] | activity change, negative = cytotoxicity [3] -6.52% | caspase-3 activation [4] 0.941% | outcome [5] | outcome [6] | Potency [7] | outcome [8] | Potency [9] | Potency [10] | Potency [11] | Potency [12] | Potency [13] | Potency [14] | Potency [15] | Potency [16] | Potency [17] | Potency [18] | Potency [19] | Potency [20]

Cc1ccc([N+](=O)[O-])cc1N
inactive: activity change, negative = cytotoxicity [1] -2.12% | outcome [2] | activity change, negative = cytotoxicity [3] -8.34% | caspase-3 activation [4] -0.45% | outcome [5] | outcome [6] | Potency [7] | outcome [8] | Potency [9] | Potency [10] | Potency [11] | Potency [12] | Potency [13] | Potency [14] | Potency [15] | Potency [16] | Potency [17] | Potency [18] | Potency [19] | Potency [20]
